# Screens from PubChem BioAssay.
# HT1080NT lethal: kills 2HG-producing HT-1080-NT fibrosarcoma cells. HT-1080-NT fibrosarcoma viability, CellTiter-Glo ATP luminescence, 48 h. Potency, µM (top dose mostly 46.1 µM), without a hit: at the highest dose activity, negative = less viability, usual class: cytotoxic. 360,000 tested, 1.6% active. AID 686970;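 further: NT is the 2HG producing partner of a matched IDH1 knockdown line; potency means the concentration at half of the fitted maximal effect; 0% = DMSO-treated cells and -100% = media-only wells without cells; nearly all actives have a fitted effect of over 55% in size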
#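 HT-1080-NT; 750 cells/well; 5% FBS RPMI; 48 h compound, 37 degrees C; CellTiter-Glo luminescence; curve fitting and curve-class assignment.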
# IL-1B inflam inh: inhibitors of inflammasome signaling (IL-1 beta secretion). 360,000 tested, 4.7% active. THP-1 LPS/ATP IL-1B secretion, AlphaLISA, 16 h; hits give low values. activity change, % at 57.5 µM. AID 743279; in the data active means activity change below about -50%; inconclusive means mostly about -30% to -49%
#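 THP-1 cells pretreated 1 hr with compounds (up to 57.5 uM final), then stimulated with LPS (250 ng/mL final) plus ATP (1.25 mM final); secreted IL-1B measured by AlphaLISA after 16 hr, decreased signal indicating inhibition.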
# HT1080 IDH1KD tx: HT-1080 IDH1 knockdown cell toxicity (counter line) | HT-1080 IDH1 knockdown viability, ATP luminescence, 48 h | Potency, µM (doses to about 46.1 µM), inactives show at the highest dose activity, negative = toxicity, most hits filed as cytotoxic | 360,000 tested, 2% active;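 further: potency means the concentration at half of the fitted maximal effect; 0% = DMSO wells and -100% = cell-free medium wells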
#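 After a 2 h attachment period, IDH1KD HT-1080 cells took pin-transferred compound for 48 h at 37 °C; ATP-based luminescence after 10 min room-temperature reagent incubation reported viability.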
# DT40 TDP1 CPT: growth inhibition of DT40 Tdp1-/-;hTDP1 cells with camptothecin (screen for TDP1 inhibitors); chicken DT40 Tdp1-/-;hTDP1 cells + 20 nM CPT, ATP luminescence, 48 h; Potency, µM (highest dose often 46.2 µM), for inactives: at the highest dose activity change, negative = growth inhibition, usual class: inhibitors; 420,000 tested, 12% active; further: potency means the concentration at half of the fitted maximal effect; nearly all actives have a fitted effect of over 55% in size
#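 Chicken DT40 Tdp1-/- cells complemented with human TDP1, 400 cells/well, exposed to compounds plus 20 nM camptothecin for at least 48 h at 37 C; viability read as ATP content by CellTiter-Glo luminescence.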
# 12-LOX inh: ALOX12 (human) lipoxygenase inhibition; P18054; purified 12hLO, xylenol orange hydroperoxide absorbance; Potency, µM (titrated, usually from 108 µM), without a hit: top-dose activity change, negative = inhibition, most hits filed as inhibitors; 580,000 tested, 1.1% active; AID 1671190; further: potency means the concentration at half of the fitted maximal effect
# Target sequence (P18054 whole entry, looked up): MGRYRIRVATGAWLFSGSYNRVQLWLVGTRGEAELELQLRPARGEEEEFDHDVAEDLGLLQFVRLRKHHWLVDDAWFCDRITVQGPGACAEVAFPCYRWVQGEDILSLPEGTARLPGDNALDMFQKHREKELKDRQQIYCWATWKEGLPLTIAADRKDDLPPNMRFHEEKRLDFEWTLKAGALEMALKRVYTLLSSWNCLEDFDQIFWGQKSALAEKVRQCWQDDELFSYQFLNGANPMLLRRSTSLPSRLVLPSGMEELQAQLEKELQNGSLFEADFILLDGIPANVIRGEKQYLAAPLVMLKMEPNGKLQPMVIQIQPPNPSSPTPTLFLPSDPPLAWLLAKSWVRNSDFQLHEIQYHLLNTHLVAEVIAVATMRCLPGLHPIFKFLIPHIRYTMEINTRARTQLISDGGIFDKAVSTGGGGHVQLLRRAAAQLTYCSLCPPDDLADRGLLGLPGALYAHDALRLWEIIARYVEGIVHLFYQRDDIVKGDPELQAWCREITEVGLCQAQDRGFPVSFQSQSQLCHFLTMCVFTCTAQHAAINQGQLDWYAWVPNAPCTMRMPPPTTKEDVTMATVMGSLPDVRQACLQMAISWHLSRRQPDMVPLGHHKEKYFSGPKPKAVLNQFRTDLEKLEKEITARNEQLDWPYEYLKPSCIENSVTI
#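 Hydroperoxide product was detected by ferrous iron/xylenol orange as the 573 to 405 nm absorbance ratio. Arachidonic acid at 40 uM (final) was turned over for 30 min at room temperature by 150 nM human 12hLO, pH 7.0 Hepes buffer, after 15 min compound preincubation.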
# TDP1 cell noCPT: qHTS for Inhibitors of human tyrosyl-DNA phosphodiesterase 1 (TDP1): qHTS in cells in absence of CPT; DT40 Tdp1-/- hTDP1 cells, no CPT, ATP luminescence, 48 h; 420,000 tested, 15% active; Potency, µM (highest dose often 46.2 µM), for the others: top-dose activity change, negative = growth inhibition, usual class: inhibitors; further: potency means the concentration at half of the fitted maximal effect; nearly all actives have a fitted effect of over 55% in size
#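 Growth kinetics read by CellTiter-Glo luminescence after ≥48 hr at 37 °C. Cells: DT40 Tdp1-/- stably carrying human TDP1, 400 per well, compound exposure in the absence of CPT (DMSO vehicle).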
# Active calls of the source: *; i = inactive; ? = inconclusive; . = no result shown; [ ] = dose if it differs, or a comment. Many of the other results were omitted from the sample, so hits are more common in it than they were. Unless noted, the call rests on the fitted dose curve; in most records, active means well fitted curve in the direction sought with a large enough effect; inconclusive means small, poorly fitted or top-dose-only effect, or another doubt; inactive means no such curve, though single readings can be large; an effect the other way counts as inactive or inconclusive. Unless noted, on the % scale 0 is the no-effect control and ±100 the full control effect.
SMILES,HT1080NT lethal,IL-1B inflam inh,HT1080 IDH1KD tx,DT40 TDP1 CPT,12-LOX inh,TDP1 cell noCPT
O=C(CCSc1nc(-c2ccco2)cc(C(F)(F)F)n1)N1CCN(c2ccccn2)CC1,3%,?,-4%,?,1%,16µM*
Cc1ccnc(Sc2ccc([N+](=O)[O-])cc2[N+](=O)[O-])n1,?,-104*,?,0.73µM*,-10%,0.58µM*
CC(=O)c1cn(-c2ccc(Cl)cc2)c(=O)n(Cc2ccc(F)cc2)c1=O,-13%,-5,-20%,?,-11%,9.2µM*
CC1CCCCC12NC(=O)N(CC(=O)N1CCN(Cc3ccc(C#N)cc3)CC1)C2=O (stereo unspecified),-13%,18,-15%,16µM*,15%,7.3µM*
CC(O)(c1cccnc1)c1nc(-c2cccc(C#N)c2)cs1 (stereo unspecified),6%,11,1%,16µM*,-3%,15µM*
CCCN1CCCC12Cc1ccccc1CN([S+](C)(=O)[O-])C2 (stereo unspecified),.,.,.,.,8%[6.33 µM],.
CCOc1cc(C2NN=C(c3ccc(C)cc3)S2)ccc1O (stereo unspecified),-4%,-5,11%,6.5µM*,?,5.2µM*
CCCCCCCCCCCCc1ccc(-c2ccc(CCCCC)cn2)cc1,.,.,.,.,-9%,.
C=C1CC[C@@H]2[C@](C)(CO)[C@H](O)CC[C@@]2(C)[C@@H]1C/C=C1/C(=O)OC[C@H]1O,.,.,.,3µM*,.,2.7µM*
COc1ccccc1CCC(=O)Nc1ccc(S(=O)(=O)Nc2ncccn2)cc1,0%,38,0%,?,-3%,?
CCN(CC)S(=O)(=O)c1ccc(Cl)c(C(=O)Nc2cc(C)nn2-c2ccccc2)c1,-4%,-18,-11%,18µM*,-17%,?
CC(/C=C/c1ccccc1F)=N\NC(=O)c1ccc(Cl)cc1,4.6µM*,0,7.3µM*,15µM*,-4%,15µM*
C=CCNc1nc(C(=O)OCC(=O)NCC(=O)Nc2c(C)cccc2C)cs1,.,.,.,.,-17%,.
COc1ccc(S(=O)(=O)N2CCOCC2)cc1NC(=O)Cc1ccsc1,11%,20,16%,1%,-10%,-5%
O=C(Cc1csc(Nc2nc(=S)[nH]c3ccccc23)n1)NCc1ccccc1Cl,11%,18,-1%,21µM*,-6%,4.6µM*
COc1ccc(NC(=O)Cn2c(=O)oc3cc(S(=O)(=O)N4CCCCC4C)ccc32)cc1 (stereo unspecified),.,.,.,18µM*,-30%,21µM*
Cc1csc(Nc2nc(N)c(C(=O)Nc3ccccc3)o2)n1,24%,-12,13%,-6%,0%,0%
Cc1ccc(NC(=O)C(Cc2c[nH]c3ccccc23)NC(=O)OCC(C)C)cc1 (stereo unspecified),.,.,.,18µM*,?,23µM*
COc1ccc(C(=O)N2CCC3(C2)C(=NC2CCCCC2)NC(=O)N3c2cc(F)cc(F)c2)cc1 (stereo unspecified),.,.,.,.,1%[6.33 µM],.
O=S(=O)(c1ccccc1)N1CCN(S(=O)(=O)N2CCCCCC2)CC1,-4%,14,-14%,5%,-14%,-16%
COc1ccc(Nc2nnc(-c3ccc(C(=O)NCCO)cc3)c3ccccc23)cc1,0%,-30,10%,3.3µM*,3%,6.5µM*
O=C(Nc1ccc2nc(SCC(=O)N3CCc4ccccc43)sc2c1)c1ccc(Cl)cc1,.,.,.,9.2µM*,-5%,12µM*
CCn1c(SCC(=O)NCCc2ccccc2)nc2sc3c(c2c1=O)CCN(C)C3,10%,-9,4%,?,115%,?
c1csc(-c2cc3ccccn3c2)c1,.,.,.,.,-80%,.
